# Assay results reported in publication PMC5540273 (PLoS ONE, 2017).
# Experiments:
# Conditions in all cases: concentration: 1 μM, replicates: in singlicate; n = 1
# SRPK1 = tested on: SRPK1
# SRPK2 = tested on: SRPK2
# SRPK3 = tested on: SRPK3
# STK16 = tested on: STK16
# STK33 = tested on: STK33
# STK35 = tested on: STK35
# STK36 = tested on: STK36
# STK39 = tested on: STK39
# SYK = tested on: SYK
# SgK110 = tested on: SgK110
# TAK1 = tested on: T1, TAK1
# T1 construct: gene MAP3K7
# TAOK1 = tested on: TAOK1
# TAOK2 = tested on: TAOK2
# TAOK3 = tested on: TAOK3
# TBK1 = tested on: TBK1
# TEC = tested on: TEC
# TESK1 = tested on: TESK1
# TGFBR1 = tested on: TGFBR1
# TGFBR2 = tested on: TGFBR2
# TIE1 = tested on: TIE1
# 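Also: KINOMEscan kinase panel screen.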
structure (smiles),measurement,setting,value
COc1cccc(C2=C(N(C)c3ccccc3)C(=O)NC2=O)c1 [SB-334865],%Inh,SRPK1,0%
same,%Inh,SRPK2,7%
same,%Inh,SRPK3,0%
same,%Inh,STK16,22%
same,%Inh,STK33,0%
same,%Inh,STK35,0%
same,%Inh,STK36,0%
same,%Inh,STK39,7%
same,%Inh,SYK,9%
same,%Inh,SgK110,0%
same,%Inh,TAK1,0%
same,%Inh,TAOK1,0%
same,%Inh,TAOK2,0%
same,%Inh,TAOK3,0%
same,%Inh,TBK1,3%
same,%Inh,TEC,2%
same,%Inh,TESK1,24%
same,%Inh,TGFBR1,29%
same,%Inh,TGFBR2,10%
same,%Inh,TIE1,0%
Cc1nc(N(C)[C@H]2CN(C(=O)CC#N)CC[C@H]2C)c2cc[nH]c2n1,%Inh,SRPK1,26%
same,%Inh,SRPK2,0%
same,%Inh,SRPK3,1%
same,%Inh,STK16,0%
same,%Inh,STK33,0%
same,%Inh,STK35,0%
same,%Inh,STK36,0%
same,%Inh,STK39,0%
same,%Inh,SYK,0%
same,%Inh,SgK110,0%
same,%Inh,TAK1,6%
same,%Inh,TAOK1,10%
same,%Inh,TAOK2,0%
same,%Inh,TAOK3,0%
same,%Inh,TBK1,0%
same,%Inh,TEC,4%
same,%Inh,TESK1,0%
same,%Inh,TGFBR1,0%
same,%Inh,TGFBR2,0%
same,%Inh,TIE1,1%
O=c1cc(N2CCOCC2)nc2n(Cc3ccc(F)c(Cl)c3)ccn12 [GSK2297099],%Inh,SRPK1,0%
same,%Inh,SRPK2,0%
same,%Inh,SRPK3,0%
same,%Inh,STK16,24%
same,%Inh,STK33,0%
same,%Inh,STK35,0%
same,%Inh,STK36,0%
same,%Inh,STK39,0%
same,%Inh,SYK,7%
same,%Inh,SgK110,8%
same,%Inh,TAK1,2%
same,%Inh,TAOK1,0%
same,%Inh,TAOK2,0%
same,%Inh,TAOK3,0%
same,%Inh,TBK1,17%
same,%Inh,TEC,12%
same,%Inh,TESK1,12%
same,%Inh,TGFBR1,35%
same,%Inh,TGFBR2,0%
same,%Inh,TIE1,0%
Nc1ncnc2c1ncn2-c1ccc(Cl)cc1 [AH2635],%Inh,SRPK1,0%
same,%Inh,SRPK2,13%
same,%Inh,SRPK3,0%
same,%Inh,STK16,3%
same,%Inh,STK33,0%
same,%Inh,STK35,0%
same,%Inh,STK36,0%
same,%Inh,STK39,0%
same,%Inh,SYK,31%
same,%Inh,SgK110,0%
same,%Inh,TAK1,0%
same,%Inh,TAOK1,0%
same,%Inh,TAOK2,0%
same,%Inh,TAOK3,0%
same,%Inh,TBK1,15%
same,%Inh,TEC,9%
same,%Inh,TESK1,4%
same,%Inh,TGFBR1,0%
same,%Inh,TGFBR2,6%
same,%Inh,TIE1,0%
COC(=O)c1c(-c2ccccc2)c2cc(C)ccc2c(=O)n1Cc1ccccc1,%Inh,SRPK1,0%
same,%Inh,SRPK2,0%
same,%Inh,SRPK3,0%
same,%Inh,STK16,19%
same,%Inh,STK33,0%
same,%Inh,STK35,0%
same,%Inh,STK36,1%
same,%Inh,STK39,0%
same,%Inh,SYK,0%
same,%Inh,SgK110,12%
same,%Inh,TAK1,0%
same,%Inh,TAOK1,0%
same,%Inh,TAOK2,0%
same,%Inh,TAOK3,0%
same,%Inh,TBK1,0%
same,%Inh,TEC,1%
same,%Inh,TESK1,0%
same,%Inh,TGFBR1,0%
same,%Inh,TGFBR2,0%
same,%Inh,TIE1,0%
O=C(NCc1cccs1)c1cc(C(=O)c2c(Cl)cccc2Cl)c[nH]1 [GW823670],%Inh,SRPK1,0%
same,%Inh,SRPK2,0%
same,%Inh,SRPK3,0%
same,%Inh,STK16,0%
same,%Inh,STK33,0%
same,%Inh,STK35,0%
same,%Inh,STK36,10%
same,%Inh,STK39,0%
same,%Inh,SYK,6%
same,%Inh,SgK110,14%
same,%Inh,TAK1,0%
same,%Inh,TAOK1,0%
same,%Inh,TAOK2,7%
same,%Inh,TAOK3,0%
same,%Inh,TBK1,6%
same,%Inh,TEC,0%
same,%Inh,TESK1,0%
same,%Inh,TGFBR1,27%
same,%Inh,TGFBR2,0%
same,%Inh,TIE1,8%
O=C(Nc1ccc2c(c1)OCO2)NC1CCN(c2ccnc(NCc3ccc(F)cc3)n2)CC1 [GSK1379859],%Inh,SRPK1,28%
same,%Inh,SRPK2,0%
same,%Inh,SRPK3,0%
same,%Inh,STK16,7%
same,%Inh,STK33,0%
same,%Inh,STK35,0%
same,%Inh,STK36,0%
same,%Inh,STK39,0%
same,%Inh,SYK,16%
same,%Inh,SgK110,0%
same,%Inh,TAK1,0%
same,%Inh,TAOK1,0%
same,%Inh,TAOK2,0%
same,%Inh,TAOK3,2%
same,%Inh,TBK1,2%
same,%Inh,TEC,0%
same,%Inh,TESK1,0%
same,%Inh,TGFBR1,0%
same,%Inh,TGFBR2,0%
same,%Inh,TIE1,0%
OCCCNc1nccc(-c2c(-c3cccc(C(F)(F)F)c3)nn3cc(C(F)(F)F)ccc23)n1 [GW630813],%Inh,SRPK1,7%
same,%Inh,SRPK2,2%
same,%Inh,SRPK3,0%
same,%Inh,STK16,8%
same,%Inh,STK33,0%
same,%Inh,STK35,0%
same,%Inh,STK36,55%
same,%Inh,STK39,0%
same,%Inh,SYK,0%
same,%Inh,SgK110,0%
same,%Inh,TAK1,0%
same,%Inh,TAOK1,0%
same,%Inh,TAOK2,0%
same,%Inh,TAOK3,0%
same,%Inh,TBK1,10%
same,%Inh,TEC,0%
same,%Inh,TESK1,11%
same,%Inh,TGFBR1,0%
same,%Inh,TGFBR2,0%
same,%Inh,TIE1,0%
CCn1c(-c2ccoc2)nc2cnccc21 [SB-733887],%Inh,SRPK1,41%
same,%Inh,SRPK2,18%
same,%Inh,SRPK3,0%
same,%Inh,STK16,1%
same,%Inh,STK33,0%
same,%Inh,STK35,0%
same,%Inh,STK36,0%
same,%Inh,STK39,0%
same,%Inh,SYK,26%
same,%Inh,SgK110,0%
same,%Inh,TAK1,91.4%
same,%Inh,TAOK1,0%
same,%Inh,TAOK2,0%
same,%Inh,TAOK3,0%
same,%Inh,TBK1,12%
same,%Inh,TEC,16%
same,%Inh,TESK1,29%
same,%Inh,TGFBR1,0%
same,%Inh,TGFBR2,0%
same,%Inh,TIE1,0%
O=C(Nc1n[nH]c2nc(-c3ccccc3)c(Cl)cc12)C1CC1 [SB-734909],%Inh,SRPK1,0%
same,%Inh,SRPK2,27%
same,%Inh,SRPK3,15%
same,%Inh,STK16,1%
same,%Inh,STK33,0%
same,%Inh,STK35,32%
same,%Inh,STK36,6%
same,%Inh,STK39,0%
same,%Inh,SYK,0%
same,%Inh,SgK110,23%
same,%Inh,TAK1,8%
same,%Inh,TAOK1,0%
same,%Inh,TAOK2,0%
same,%Inh,TAOK3,0%
same,%Inh,TBK1,38%
same,%Inh,TEC,0%
same,%Inh,TESK1,6%
same,%Inh,TGFBR1,0%
same,%Inh,TGFBR2,0%
same,%Inh,TIE1,0%
COc1cc2ncn(-c3cc(OCc4ccncc4)c(C(N)=O)s3)c2cc1OC [GSK336313],%Inh,SRPK1,23%
same,%Inh,SRPK2,0%
same,%Inh,SRPK3,0%
same,%Inh,STK16,25%
same,%Inh,STK33,0%
same,%Inh,STK35,0%
same,%Inh,STK36,0%
same,%Inh,STK39,4%
same,%Inh,SYK,26%
same,%Inh,SgK110,0%
same,%Inh,TAK1,0%
same,%Inh,TAOK1,0%
same,%Inh,TAOK2,0%
same,%Inh,TAOK3,0%
same,%Inh,TBK1,19%
same,%Inh,TEC,6%
same,%Inh,TESK1,0%
same,%Inh,TGFBR1,5%
same,%Inh,TGFBR2,0%
same,%Inh,TIE1,100%
